From PubChem BioAssay
Where “and” joins values, the source holds several entries; their conditions need not be identical. Identical values can stand only once. For some of these results: Measured potencies and affinities stand elsewhere. Calls of active or inactive are those of the source. Unless noted, the rule behind the calls is not given here.

Key:
[1] = antimalarial activity against Dd2 strain (AID 2302;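 active = growth inhibition above 50% at the single 2 µM test dose, taken to imply half-maximal potency below 2 µM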;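 note: 0% = DMSO untreated growth and 100% = chloroquine plus artemisinin killed control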); settings: P. falciparum Dd2 in RBCs, LDH growth readout, 72 h; at 2 µM; stronger effect = higher value
[2] = HepG2 cytotoxicity, primary screen, cytotoxicity control for P. falciparum antimalarial project, cell-based, ATP luminescence (AID 2303;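 active = inhibition above 50%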;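 note: 0% = DMSO wells and 100% = digitonin-killed cells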); settings: HepG2 viability, 24-48 h, at 10 µM, stronger effect = higher value
[3] = target: L-lactate dehydrogenase (Plasmodium falciparum (isolate CDC / Honduras)) (UniProt Q27743); experiment: PfLDH activity inhibition – cell lysate, 3D7 strain, counter-screen for P. falciparum growth inhibition project (AID 2304);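 note: 0% = vehicle and 100% = reference inhibitor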; settings: P. falciparum 3D7 crude extract, LDH APAD/NBT absorbance; at 2 µM; stronger effect = higher value
[4] = inhibition of 3D7 malaria parasite growth – strain 3D7 (AID 2306);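 note: 0% = DMSO wells and 100% = chloroquine plus artemisinin control wells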; settings: P. falciparum 3D7 erythrocytic growth, LDH absorbance, 72 h; at 2 µM; stronger effect = higher value
[5] = target: Calcium-dependent protein kinase 1 (Plasmodium falciparum (isolate 3D7)) (UniProt P62344); experiment: PfCDPK1 kinase inhibitors, biochemical, TCAMS library (AID 1159585; cut-off not given, nearly all actives have IC50 up to about 0.98 µM;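 note: inhibitors leave more ATP so luminescence rises with inhibition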); settings: recombinant PfCDPK1, Kinase-Glo ATP depletion luminescence
[6] = target: Plasmodium falciparum protein kinase 6 (PK6, PF3D7_1337100) (UniProt Q8IDW1); experiment: PfPK6 kinase inhibitors, biochemical, TCAMS library (AID 1159586); settings: recombinant PfPK6, Kinase-Glo ATP depletion luminescence
[7] = target: Protein kinase 7 (PK7), Plasmodium falciparum 3D7 (PF3D7_0213400) (UniProt Q7YTF7); experiment: inhibition of Plasmodium PK7 catalytic activity – biochemical, TCAMS antimalarial set, Kinase-Glo luminescence (AID 1159587); settings: recombinant PfPK7, Kinase-Glo ATP depletion luminescence
[8] = target: Calcium-dependent protein kinase 4 (Plasmodium falciparum (isolate 3D7)) (UniProt Q8IBS5); experiment: PfCDPK4 kinase inhibitors, biochemical, TCAMS library (AID 1159588; cut-off not given, nearly all actives have IC50 up to about 0.91 µM); settings: recombinant PfCDPK4, Kinase-Glo ATP depletion luminescence
[9] = system: F380Y; experiment: modulators of BK channel variants, profiling panel, selectivity assay, cell-based, U2OS BacMam, thallium flux, beta subunits (AID 1259406;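 active = thallium flux through the channel raised or lowered by more than 3 SD from vehicle-only wells, actives on both sides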;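 note: initial slope of Thallos dye fluorescence rise after thallium is added; log ratio against the mean of 0.3% DMSO vehicle wells on the same plate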); settings: at 30 µM
[10] = system: F380Y/beta2Delta; experiment: as above; settings: at 30 µM
[11] = system: R275C; experiment: as above; settings: at 30 µM
[12] = system: R275C/beta1; experiment: as above; settings: at 30 µM
[13] = system: R275C/beta2Delta; experiment: as above; settings: at 30 µM
[14] = system: R275C/Slo1WT/beta2; experiment: as above; settings: at 30 µM
[15] = liver-stage malaria parasite growth inhibition, primary screen, cell-based, HepG2, luciferase luminescence, HepG2 viability (AID 624349; in the data active = parasite load remaining mostly below about 12%, no sharp cut-off; inactive = mostly above about 10%;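 note: 100% = mean of DMSO negative control wells on the same plate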); settings: P. berghei liver stage in HepG2, luciferase luminescence, concentration not given here; parasite load remaining: stronger effect = lower value; viability: measured here: HepG2 viability without parasites
[16] = Cy5 fluorescence interference with SSB-bound oligo, artefact control for HCV NS3 helicase inhibitor project, biochemical, NIH Clinical Collection, E. coli SSB (AID 743268)
[17] = system: Hepatitis C virus NS3 helicase; experiment: HCV NS3 helicase inhibitors, primary screen, biochemical, fluorescence polarization, NIH Clinical Collection (AID 743270); settings: NS3 helicase binding to Cy5-dT15 DNA, stronger effect = higher value, concentration not given here
[18] = target: Single-stranded DNA-binding protein (Escherichia coli (strain K12)) (UniProt P0AGE0); experiment: E. coli SSB displacement from DNA, counter-screen for HCV NS3 helicase inhibitor project, biochemical, fluorescence polarization, NIH Clinical Collection (AID 743271; in the data active = inhibition above about 28%); settings: stronger effect = higher value, concentration not given here
[19] = fluorescence interference in NS3h assay format, artefact control for HCV NS3 helicase inhibitor project, biochemical, NIH Clinical Collection (AID 743272); settings: fluorescence interference counterscreen, stronger effect = lower value;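 note: HCV NS3 helicase with a Cy5 labelled single stranded DNA probe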

Sequence of Calcium-dependent protein kinase 1 (Plasmodium falciparum (isolate 3D7)) (P62344 whole entry, looked up): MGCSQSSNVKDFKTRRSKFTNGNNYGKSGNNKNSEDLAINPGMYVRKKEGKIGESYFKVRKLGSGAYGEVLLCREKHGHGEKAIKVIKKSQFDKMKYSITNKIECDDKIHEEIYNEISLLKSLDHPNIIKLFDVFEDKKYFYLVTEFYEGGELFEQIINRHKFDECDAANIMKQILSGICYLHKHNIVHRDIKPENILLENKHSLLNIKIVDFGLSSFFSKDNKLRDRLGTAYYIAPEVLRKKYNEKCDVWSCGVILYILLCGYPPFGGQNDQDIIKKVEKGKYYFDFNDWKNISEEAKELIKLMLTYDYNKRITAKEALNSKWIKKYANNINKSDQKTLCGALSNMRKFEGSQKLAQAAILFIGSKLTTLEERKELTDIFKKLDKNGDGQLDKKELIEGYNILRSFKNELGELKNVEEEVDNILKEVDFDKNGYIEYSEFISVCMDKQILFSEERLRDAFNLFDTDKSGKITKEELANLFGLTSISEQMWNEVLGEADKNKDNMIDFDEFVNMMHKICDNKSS
Sequence of Protein kinase 7 (PK7), Plasmodium falciparum 3D7 (PF3D7_0213400) (Q7YTF7 1-343): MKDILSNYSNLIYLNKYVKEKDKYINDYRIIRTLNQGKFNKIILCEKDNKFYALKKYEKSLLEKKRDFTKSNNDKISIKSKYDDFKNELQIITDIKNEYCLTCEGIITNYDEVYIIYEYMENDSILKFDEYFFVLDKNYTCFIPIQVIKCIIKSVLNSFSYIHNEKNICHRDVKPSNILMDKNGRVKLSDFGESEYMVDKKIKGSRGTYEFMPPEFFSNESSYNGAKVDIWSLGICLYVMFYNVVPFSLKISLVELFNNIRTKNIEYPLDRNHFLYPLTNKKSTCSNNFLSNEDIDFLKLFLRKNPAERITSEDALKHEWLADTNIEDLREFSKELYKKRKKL
Sequence of Plasmodium falciparum protein kinase 6 (PK6, PF3D7_1337100) (Q8IDW1 1-305): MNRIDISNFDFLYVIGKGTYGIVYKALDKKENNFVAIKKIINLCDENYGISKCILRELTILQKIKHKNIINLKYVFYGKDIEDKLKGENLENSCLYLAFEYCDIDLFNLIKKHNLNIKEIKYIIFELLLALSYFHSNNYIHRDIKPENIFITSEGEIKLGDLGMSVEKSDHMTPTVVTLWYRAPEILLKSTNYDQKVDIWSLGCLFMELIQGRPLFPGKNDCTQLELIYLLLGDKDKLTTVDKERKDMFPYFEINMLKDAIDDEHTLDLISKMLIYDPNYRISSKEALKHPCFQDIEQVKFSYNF
Sequence of Calcium-dependent protein kinase 4 (Plasmodium falciparum (isolate 3D7)) (Q8IBS5 whole entry, looked up): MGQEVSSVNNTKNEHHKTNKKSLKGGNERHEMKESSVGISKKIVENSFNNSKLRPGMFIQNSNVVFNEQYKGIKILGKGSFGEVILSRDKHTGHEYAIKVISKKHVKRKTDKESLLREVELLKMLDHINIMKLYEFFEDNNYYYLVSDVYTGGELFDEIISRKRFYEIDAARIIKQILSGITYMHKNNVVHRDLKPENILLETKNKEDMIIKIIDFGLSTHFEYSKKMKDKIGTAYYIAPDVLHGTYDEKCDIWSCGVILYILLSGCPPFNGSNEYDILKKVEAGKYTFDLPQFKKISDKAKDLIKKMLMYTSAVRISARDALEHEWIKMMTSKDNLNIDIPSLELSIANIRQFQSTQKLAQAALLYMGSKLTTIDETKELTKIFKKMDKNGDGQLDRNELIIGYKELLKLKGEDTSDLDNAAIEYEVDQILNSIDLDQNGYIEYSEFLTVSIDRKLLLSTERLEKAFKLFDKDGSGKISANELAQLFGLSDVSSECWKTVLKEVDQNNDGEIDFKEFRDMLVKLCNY
Sequence of L-lactate dehydrogenase (Plasmodium falciparum (isolate CDC / Honduras)) (Q27743 whole entry, looked up): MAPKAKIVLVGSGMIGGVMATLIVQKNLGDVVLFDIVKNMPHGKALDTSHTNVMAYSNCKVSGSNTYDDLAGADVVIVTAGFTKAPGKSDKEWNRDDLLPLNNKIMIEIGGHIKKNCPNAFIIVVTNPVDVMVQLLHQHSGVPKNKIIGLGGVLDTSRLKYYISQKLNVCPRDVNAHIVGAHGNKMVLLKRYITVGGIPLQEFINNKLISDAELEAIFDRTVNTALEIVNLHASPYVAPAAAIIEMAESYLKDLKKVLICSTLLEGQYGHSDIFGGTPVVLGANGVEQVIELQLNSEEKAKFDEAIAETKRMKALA

CC[C@H]1CN2CC[C@H]1C[C@H]2[C@H](O)c1cc(N2CCCC(C(=O)N(CC)CC)C2)nc2ccc(OC)cc12 (some centres undefined)
active: growth inhibition [1] 99% | growth inhibition [4] 101%
inactive: inhibition [2] -13% | inhibition [3] -2% | outcome [5] | outcome [6] | outcome [7] | outcome [8]

C[C@@H](CC1CCCCC1)NCc1ccccc1O
inactive: inhibition [2] 9% | inhibition [3] 3% | outcome [5] | outcome [6] | outcome [7] | outcome [8]
active: growth inhibition [1] 67% | growth inhibition [4] 98%

Cc1ccc(S(=O)(=O)N2CN3CCN(C3)C2)cc1
inactive: log fold change Tl+ flux [9] -0.028 | log fold change Tl+ flux [10] -0.0357 | log fold change Tl+ flux [11] 0.0146 | log fold change Tl+ flux [12] -0.00993 | log fold change Tl+ flux [13] -0.021 | log fold change Tl+ flux [14] 0.0283

COc1cc(/C=C/C(=O)NC2CCC(CN3CCC(c4c[nH]c5ccccc45)CC3)CC2)ccc1O (centres undefined)
active: growth inhibition [4] 98% and 99%
inactive: growth inhibition [1] 45% and 44% | inhibition [2] 11% and 19% | inhibition [3] -8% and -2% | outcome [5] | outcome [6] | outcome [7] | outcome [8]

c1ccc2c(NCCCCCCNc3c4ccccc4nc4ccccc34)c3ccccc3nc2c1
inactive: inhibition [3] 3% | outcome [5] | outcome [6] | outcome [7] | outcome [8]
active: growth inhibition [1] 80% | inhibition [2] 60% | growth inhibition [4] 99%

CCCC(=O)c1c(O)c2ccccc2oc1=O
active: growth inhibition [4] 93%
inactive: growth inhibition [1] 1% | inhibition [2] 11% | inhibition [3] -5% | outcome [5] | outcome [6] | outcome [7] | outcome [8]

N#CC(C#N)=Cc1cccnc1
inactive: log fold change Tl+ flux [9] 0.00869 | log fold change Tl+ flux [10] -0.0117 | log fold change Tl+ flux [11] -0.0132 | log fold change Tl+ flux [12] -0.0358 | log fold change Tl+ flux [13] -0.0205 | log fold change Tl+ flux [14] -0.0203

CN1CC(c2ccc(Cl)c(Cl)c2)OC1=N (centres undefined)
inactive: growth inhibition [1] 3% | inhibition [3] 2% | outcome [5] | outcome [6] | outcome [7] | outcome [8]
active: growth inhibition [4] 99%

COc1ccc(C(=O)c2ccc3[nH]cc(C4=CCN(C)CC4)c3c2)cc1
inactive: inhibition [3] 4% | outcome [5] | outcome [6] | outcome [7] | outcome [8]
active: growth inhibition [1] 55% | growth inhibition [4] 88%

O=c1[nH]c(=S)[nH]c(O)c1C=C1C=CC=N1
inactive: log fold change Tl+ flux [9] 0.0328 | log fold change Tl+ flux [10] 0.06 | log fold change Tl+ flux [11] 0.0249 | log fold change Tl+ flux [12] 0.101 | log fold change Tl+ flux [13] 0.0741 | log fold change Tl+ flux [14] -0.0255

CC[C@H]1CN2CC[C@@H]1C[C@H]2[C@H](O)c1cc(-c2c(C)noc2C)nc2ccc(OC)cc12
active: growth inhibition [1] 98% | growth inhibition [4] 100%
inactive: inhibition [2] 4% | inhibition [3] -1% | outcome [5] | outcome [6] | outcome [7] | outcome [8]

Oc1cccc(C2CCCN(CCc3c[nH]c4ccccc34)C2)c1 (centres undefined)
inactive: growth inhibition [1] 40% | inhibition [2] 0% | inhibition [3] 2% | outcome [5] | outcome [6] | outcome [7] | outcome [8]
active: growth inhibition [4] 93%

O=c1c2ccccc2[nH]c(=S)n1-c1ccccc1
inactive: log fold change Tl+ flux [9] -0.0122 | log fold change Tl+ flux [10] 0.0408 | log fold change Tl+ flux [11] -0.0195 | log fold change Tl+ flux [12] 0.0238 | log fold change Tl+ flux [13] -0.000731 | log fold change Tl+ flux [14] -0.0521

CC(=O)Nc1ccc(OCCN(CC(F)(F)F)c2ccc(C#N)cc2C(F)(F)F)cc1
inactive: inhibition [2] -1% | inhibition [3] 1% | outcome [5] | outcome [6] | outcome [7] | outcome [8]
active: growth inhibition [1] 83% | growth inhibition [4] 81%

CCCCCc1cc(O)c2c3c(c(=O)oc2c1)CN(C)CC3
active: growth inhibition [1] 99% | growth inhibition [4] 101%
inactive: inhibition [2] 4% | inhibition [3] 4% | outcome [5] | outcome [6] | outcome [7] | outcome [8]

Cc1ccc(-n2nc(C)c3c2NC(=O)CSC3c2ccsc2)cc1 (centres undefined)
inactive: growth inhibition [1] 11% | inhibition [2] -14% | inhibition [3] 2% | outcome [5] | outcome [6] | outcome [7] | outcome [8]
active: growth inhibition [4] 97%

O=C(/C=C/c1ccc(Cl)c(Cl)c1)NCc1ccc(CN2CCC(c3c[nH]c4ccccc34)CC2)cc1
inactive: inhibition [3] -2% | outcome [5] | outcome [6] | outcome [7] | outcome [8]
active: growth inhibition [1] 86% | inhibition [2] 59% | growth inhibition [4] 101%

CC[C@H]1CN2CC[C@H]1C[C@H]2[C@H](O)c1cc(/C=C/c2ccc(F)cc2)nc2ccc(OC)cc12
inactive: inhibition [3] -1% | outcome [5] | outcome [6] | outcome [7] | outcome [8]
active: growth inhibition [1] 99% | inhibition [2] 55% | growth inhibition [4] 99%

O=C(/C=C/c1ccc(Cl)c(Cl)c1)NC[C@@H]1CCC[C@H](CN2CCC(c3c[nH]c4ccccc34)CC2)C1
active: inhibition [2] 61% | growth inhibition [4] 98%
inactive: growth inhibition [1] 43% | inhibition [3] -4% | outcome [5] | outcome [6] | outcome [7] | outcome [8]

CC1CCC[C@H](O)CCCCCc2cc(O)cc(O)c2C(=O)O1 (some centres undefined)
active: log fold change Tl+ flux [12] 0.141 | log fold change Tl+ flux [13] 0.1
64.7%: viability [15]
inactive: parasite load remaining [15] 34.2% | fluorescence ratio [16] 1.04 | inhibition [17] 2.77% | inhibition [18] 0.67% | fluorescence ratio [19] 0.99 | log fold change Tl+ flux [9] 0.0327 | log fold change Tl+ flux [10] -0.0124 | log fold change Tl+ flux [11] -0.00393 | log fold change Tl+ flux [14] 0.035
